# This is a sample that favours compounds with a hit; in the whole collection about 4% have one here.
# HSV augment: increases HSV replication in cells. 220,000 tested, 0.005% active. maximum fold increase. HSV replication augmentation in cells, fold increase; in the data active = maximum fold increase above about 1.5; inconclusive = no clear call, values can overlap the other calls; tested in PC3 cells
# Arbovirus inh: arbovirus infection inhibition; arbovirus infection cell-based antiviral screen; 200,000 tested, 0.37% active; inhibition, % at 10 µM; AID 1251; in the data active = inhibition above about 30%
# ROMK mod: modulates human ROMK potassium channel activity; P48048; Tet-inducible ROMK, thallium flux fluorescence; actives lie on both sides; B-score at 10 µM; 130,000 tested, 2% active;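 active = signal ratio slope over the read window, or its plate-corrected B-score, at least 3 SD from the plate mean, either direction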;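 also: B-score of the F/F0 ratio slope over 7 to 12 s after thallium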
# KCC2 mod: modulators of human KCC2 chloride dependent transport. 190,000 tested, 2.2% active. B-score of Tl+ flux slope (higher = more flux/activation; lower = inhibition) at 10 µM. AID 1456. Q9H2X9. KCC2 cells, thallium flux FluoZin-2 fluorescence;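 active = thallium flux slope and its plate-corrected score both differing from the plate sample mean at a set confidence after two filtering rounds, in either direction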;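 also: slope of fluorescence scaled to starting intensity during 10 to 20 s after thallium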
# Target sequence (Q9H2X9 whole entry, looked up): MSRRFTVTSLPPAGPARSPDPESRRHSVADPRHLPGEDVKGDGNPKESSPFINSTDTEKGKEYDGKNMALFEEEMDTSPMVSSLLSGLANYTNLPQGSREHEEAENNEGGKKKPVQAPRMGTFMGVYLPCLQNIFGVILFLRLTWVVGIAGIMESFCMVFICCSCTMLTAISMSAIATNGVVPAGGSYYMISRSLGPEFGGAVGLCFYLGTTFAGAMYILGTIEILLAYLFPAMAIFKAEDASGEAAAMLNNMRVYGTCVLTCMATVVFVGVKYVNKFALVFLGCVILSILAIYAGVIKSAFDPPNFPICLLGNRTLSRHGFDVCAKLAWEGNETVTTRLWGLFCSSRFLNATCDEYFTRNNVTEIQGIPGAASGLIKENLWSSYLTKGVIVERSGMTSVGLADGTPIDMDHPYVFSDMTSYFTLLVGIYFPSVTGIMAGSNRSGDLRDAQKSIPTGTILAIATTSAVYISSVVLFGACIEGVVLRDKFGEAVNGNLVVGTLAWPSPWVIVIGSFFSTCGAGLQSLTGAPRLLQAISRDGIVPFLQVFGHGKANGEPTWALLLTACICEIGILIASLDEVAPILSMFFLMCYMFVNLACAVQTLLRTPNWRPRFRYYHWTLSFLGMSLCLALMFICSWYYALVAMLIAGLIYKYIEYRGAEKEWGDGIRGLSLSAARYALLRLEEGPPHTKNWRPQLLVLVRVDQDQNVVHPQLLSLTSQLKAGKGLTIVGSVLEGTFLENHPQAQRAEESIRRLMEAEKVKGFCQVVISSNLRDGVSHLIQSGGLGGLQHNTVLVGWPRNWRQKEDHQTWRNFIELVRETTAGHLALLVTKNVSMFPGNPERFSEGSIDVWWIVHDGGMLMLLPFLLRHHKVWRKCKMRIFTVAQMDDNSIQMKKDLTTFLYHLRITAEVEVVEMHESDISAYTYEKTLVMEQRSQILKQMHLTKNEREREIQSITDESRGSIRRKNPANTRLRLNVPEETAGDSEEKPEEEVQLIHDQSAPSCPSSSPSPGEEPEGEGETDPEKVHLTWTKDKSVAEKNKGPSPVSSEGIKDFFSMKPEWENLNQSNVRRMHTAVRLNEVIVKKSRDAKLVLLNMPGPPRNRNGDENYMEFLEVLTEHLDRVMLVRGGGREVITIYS
# Measles CPE: protection of cells from measles virus. Measles virus-infected cells, CPE protection, absorbance. protection (pct of control), % at 4 µM. 140,000 tested, 1.5% active. AID 841; in the data active = protection mostly above about 24%, no sharp cut-off; inactive = mostly below about 26%
# ROMK hit retest: retested hit modulating human ROMK potassium channel | normalized thallium flux (F/F0 slope) at 10 µM | ROMK thallium flux, fluorescence ratio; hits give low values | shares compounds with ROMK mod | AID 1917 | 3,000 tested, 54% active;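 active = Flux at 10 µM at least 3 SD below or above vehicle control mean in one or both replicates; inconclusive = no clear call, values can overlap the other calls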
# Starred values were filed as active, the others as inactive; i = inactive; ? = inconclusive; · = not tested or not shown.
SMILES,HSV augment,Arbovirus inh,ROMK mod,KCC2 mod,Measles CPE,ROMK hit retest
NCCCC[C@H](N)c1nnc([C@H](CCC(=O)O)NC(=O)C2CCNCC2)o1,i,7,·,0.45,·,·
COc1ccc(OC)c2c(C)cc(N3CCN(C(=O)c4ccc(C)cc4)CC3)nc12,i,-7,-8.5*,-1.9,·,0.085
COc1ccc(-n2c(Cc3ccccc3)nnc2SCc2ccc([N+](=O)[O-])cc2)cc1,i,-7,-2.3*,-2.3,4,0.06*
Cc1nc2sc3c(c2c(=O)[nH]1)CCCCC3,i,·,·,-0.6,·,·
Cc1cc(Cl)n2ncc(-c3ccccc3)c2n1,i,·,·,-3.2,·,0.063*
O=C(COc1ccccc1)Nc1nccs1,i,-2,3*,·,2,0.077
O=C(CSc1ccsc1[N+](=O)[O-])N1CCN(c2ccccn2)CC1,i,4,-2.2,-0.38,·,·
CC(=O)Nc1cccc(/C(C)=N/NC(=S)NC(C)C)c1,i,-5,0.19,-0.016,·,·
Fc1ccc2[nH]c3c(N4CCN(c5ccccc5)CC4)ncnc3c2c1,i,4,-0.48,0.095,6,0.076
Cc1csc(NC(C)c2nc3cc(C(F)(F)F)ccc3n2CCCO)n1 (stereo unspecified),i,·,·,·,·,·
CC1(c2ccccc2)CC(C)(C)N(C(=O)C2CCCO2)c2ccccc21 (stereo unspecified),i,-24,-3.6*,-0.31,3,0.058*
CC1(C)C2CCC1(CS(=O)(=O)N1CCCc3ccccc31)C(=O)C2 (stereo unspecified),i,9,-3.4*,0.44,28,0.07
N#C/C(=C/c1ccc([N+](=O)[O-])cc1)C(N)=O,i,16,-3.7*,0.4,·,0.06*
CC(C)(C)SCCNC(=O)CSc1ccccc1,i,6,·,·,·,·
O=C(CSc1nnc(-c2cccs2)n1-c1ccccc1)N1CCCC1,i,3,·,·,15,·
O=C(NCCC1=CCCCC1)C1CCN(C(=O)Cc2ccccc2)CC1,i,-4,-0.44,-0.81,·,·
COc1ccccc1Nc1ncnc2nc[nH]c12,i,9,4*,0.14,22,0.084
Nc1nc2ccccc2n1C(=O)c1ccccc1,i,-13,2.1*,0.4,·,0.076
COc1ccc(C(=O)Nc2ccc3c(c2)nc(CCNC(C)=O)n3C)cc1,i,2,3*,·,5,0.075
Cc1ccc2c(c1)nnn2C1CCN(C(=O)NCc2ccccc2)CC1,i,1,-0.045,-1.4,·,·
O=C(CCN1C(=O)c2cccc3cccc(c23)C1=O)NCc1ccco1,i,10,-0.095,·,·,·
O=c1cc(CSc2nnc(-c3cccs3)n2Cc2ccccc2)nc2sc3ccccc3n12,i,19,·,-2.7,12,0.064*
O=C(CC12CC3CC(CC(C3)C1)C2)NCO,i,0,0.11,1.1,6,·
Nc1nc2ccccc2n1C(=O)c1ccc(F)cc1,i,-6,1.2,-0.13,·,·
COCCn1c(C)cc(C(=O)CSc2nc3ccccc3c(=O)n2Cc2ccco2)c1C,i,-1,-0.16,-1.6,18,·
SMILES,HSV augment,Arbovirus inh,ROMK mod,KCC2 mod,Measles CPE,ROMK hit retest
Cc1[nH]c(=O)c(C#N)c2c1CCCC2,i,2,·,-0.034,10,·
O=c1c2ccccc2nc(-c2ccccc2Cl)n1O,i,10,2.8*,1.8,·,0.071
C=CCN1C(=O)C(C)(C)Nc2ccccc21,i,0,·,·,14,·
O=C1/C(=C\c2ccc(O)c(O)c2)C(c2ccccc2)=NN1c1ccccc1,i,-35,-3.9*,-0.62,·,?
COc1ccc(N(CC(=O)NN=C2CCCCCCC2)S(=O)(=O)c2ccccc2)cc1Cl,i,5,-0.42,-0.17,15,·
COc1ccc(N(CC(=O)NC2CCCCC2)C(=O)CNC(=O)c2ccco2)cc1,i,-3,0.65,-1,·,·
CCCCC[C@H](O)/C=C/C1=C(CCCCCCC(=O)O)C(=O)CC1,i,8,·,-2.6,44,0.081
CC1=CC(C)(C)N(C(=O)CNC2CCCCC2)c2cc(C)ccc21,i,10,-7.1*,0.41,·,0.051*
CCOC(=O)COc1cccc2c(=O)n(CC(N)=O)ccc12,i,·,0.13,-0.67,·,·
CC(=O)Nc1ccc(NC(=O)C(C)N2CCN(S(=O)(=O)c3ccc(C)cc3)CC2)cc1 (stereo unspecified),i,9,0.95,0.03,·,·
CC(=O)c1cccc(S(=O)(=O)N2CCN(c3ccccc3F)CC2)c1,i,10,0.048,-1.1,·,·
Cc1cc(C)c(S(=O)(=O)N2CCCOC2CNC(=O)C(=O)NCCc2c[nH]c3ccccc23)c(C)c1 (stereo unspecified),i,-16,0.17,-0.58,3,·
CC[C@H](C)[C@@H](NC(=O)O[C@@H]1C(=O)c2cc(OC)ccc2O[C@H]1c1ccc(OC)c(Br)c1)C(=O)OC,i,-1,1.6,1.5,6,·
Cc1occc1C(=O)NC1CCCCCC1,i,-1,3.1*,0.45,23,0.073
O=C(/C=C/c1ccc([N+](=O)[O-])cc1)Nc1ncc([N+](=O)[O-])s1,i,-8,0.88,-0.16,·,·
CSCCC1NC(=O)N(CC(=O)Nc2ccc(-c3ccccc3)cc2)C1=O (stereo unspecified),i,·,·,0.053,·,·
c1ccc(-n2cc(CNCCc3cscn3)c(-c3ccc4c(c3)OCO4)n2)cc1,i,-26,-3.1*,1.3,·,0.05*
O=C(NCc1ccccc1)c1ccc(=O)[nH]n1,i,2,0.55,2.2,10,0.077
O=C(COC(=O)c1c2c(nc3ccccc13)CCCC2)Nc1ccc2c(c1)OCO2,i,1,·,-0.28,6,0.075
Cc1nc(NC(=O)c2cccs2)ccc1Br,i,0,-0.12,-1.3,·,·
NS(=O)(=O)c1ccc(CCNC(=O)c2cc(-c3cc(Cl)ccc3O)n[nH]2)cc1,i,·,·,2.1,·,·
CCOc1ccc(N/C(SCc2cccc([N+](=O)[O-])c2)=C(/C#N)C(N)=O)cc1,i,-11,-2.2,0.77,·,·
CCCc1[nH]nc2c1C(c1ccoc1)C(C#N)=C(N)O2 (stereo unspecified),i,3,-3.7*,-1.1,9,0.052*
N#Cc1cccc(C(c2nnnn2CCc2ccccc2)N2CCN(C3CCCCC3)CC2)c1 (stereo unspecified),i,-4,-3.1*,·,7,0.058*
S=C(c1ccc(-c2ccc(Br)cc2)o1)N1CCOCC1,i,·,2.4*,3,·,0.078
Cc1cnnn1-c1ccc([N+](=O)[O-])cc1,i,3,-3.2*,-0.32,·,0.077
OC1(c2ccc(Cl)c(Cl)c2)C[n+]2ccccc2N1Cc1ccccc1 (stereo unspecified),i,·,-4*,1.1,·,0.058*
C/C(=N/NC(=O)C(O)(c1ccccc1)c1ccccc1)c1ccc([N+](=O)[O-])o1,i,-15,-0.4,0.41,·,·
Cc1cccc(Cc2c(C)nc3c(C(=O)N4CCN(Cc5ccc6c(c5)OCO6)CC4)cnn3c2C)c1,i,-21,·,-0.77,8,0.046*
Cc1nc(CNC(=O)CC2C(=O)NCCN2Cc2ccoc2)nc2c1CCCC2 (stereo unspecified),i,·,·,1.1,·,·

# Screening results as filed in PubChem.
